In PubChem BioAssay (NCI) one finds growth data, which are given here for 17 compounds.

Common to all, as to experiment: NCI-60 one-dose screen, 48 h (100 = growth as untreated, 0 = no growth, -100 = all killed)
Conditions in all cases: 10 µM unless noted

For assay [1], the system named is DU-145 prostate.
Assay [2] relates to MALME-3M melanoma.
Assay [3] has as its system MDA-MB-231 breast.
Assay [4] concerns RXF 393 renal.
Assay [5] deals with SF-268 CNS.
The subject of assay [6] is SF-295 CNS.
Assay [7] deals with SF-539 CNS.
For assay [8], the system named is UACC-257 melanoma.
For assay [9], the system named is M14 melanoma.

About 83,000 compounds went through this panel and 20% of them were active in at least one assay; those are over-represented in the sample as a whole.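 96-well plates, one dose, 48 hours. Percent growth reported; active if below 10.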 A number with no mark means an inactive call. Activity calls are given as the source filed them.

With `CC(C)CSc1nc(N)nc2c1ncn2C1OC(CO)C(O)C1O` (stereo not drawn), the growth in assay [1] was 115%; in assay [2], 99.5%; in assay [3], 104%; in [4] it was 98.7%; in assay [5] it was 99.9%; in assay [6], 72.3%. The growth in [7] is 94.7%; in assay [8], 104%; in assay [9], 116%.
Consider `CC(C)(CCCN=C(N)Nc1ccc(Cl)cc1)c1ccc(F)cc1`, for which the growth was 80.1% in assay [1]; 64.3% in assay [2]; 41% in assay [3]; 88.7% in [4]; 72.6% in assay [5]; 53.1% in [6]. The values for the growth in [7], in assay [8] and in assay [9] were 76.1%, 86.6% and 51.5%, respectively.
As for `O=C(/C=C/c1ccc(C(F)(F)F)cc1)Nc1ccc(C=C2c3ccccc3C(=O)c3ccccc32)cc1`, the growth was 72.4% in assay [1]; 76.6% in assay [2]; 77.3% in [3]; 68.4% in assay [4]; 67.3% in assay [5]; 59.2% in assay [6]. In addition, the growth in assay [7] is 83.5%; in assay [8] it was 35.1%; in [9], 59.1%.
Take `NC(=NCCCOc1ccc(Cl)cc1)Nc1ccc(Cl)cc1`: the growth in assay [1] was 16.9%; in [2], -20.8% (active); in assay [3] it was -6.18% (active); in [4], 79.3%; in assay [5], 36.6%; in assay [6], 17.9%. The growth was 31.4% in assay [7], 6.24% (active) in assay [8] and -35.7% (active) in assay [9].
Consider `CCOC(=O)c1cc(C(=O)c2ccc(O)c(O)c2)n2ccc(-c3ccn4c(C(=O)c5ccc(O)c(O)c5)cc(C(=O)OCC)c4c3)cc12`, for which the growth was 93.8% in assay [1]; 105% in assay [2]; 52.6% in assay [3]; 86.5% in [4]; 88.5% in [5]; 102% in assay [6]. Also, the growth is 92.5% in [7], 100% in [8] and 93.2% in assay [9].
In the case of `CC(O)CN(CC(C)O)c1ccc2c(c1)Cc1cc([N+](=O)[O-])ccc1-2` (stereo not drawn), the growth in [1] was 101%; in assay [2] it was 83.7%; in assay [3], 99.6%; in assay [4], 105%; in assay [5] it was 85.2%; in [6], 90.3%. For the same compound, the growth in assay [7] was 92.4%; in [8], 125%; in assay [9] it was 106%.
Take `CN1C(=O)C2(SCC(C(=O)NCc3ccccc3)N2C(=O)C2CCCCC2)c2ccccc21` (stereo not drawn): the growth in [1] was 98%; in assay [2] it was 94.1%; in assay [3] it was 117%; in [4], 119%; in assay [5], 83.3%; in [6], 100%. For the same compound, the results for the growth in assay [7], in [8] and in assay [9] were 123%, 106% and 87.3%, respectively.
`COc1ccc2c(c1)C(=O)/C(=C/c1ccccn1)CC2`: the growth in [1] is 26.1%; in assay [2], 72.7%; in assay [3] it was 69.4%; in assay [4], 83%; in [5], 90.8%; in assay [6], 78.2%. Moreover, the figures for the growth in assay [7], in [8] and in assay [9] were 72%, 81% and 85.4%, respectively.
Consider `CCC#CC[C@H](O)C/C=C1/C(=O)C=C[C@@H]1C/C=C\CCCC(=O)OC`, for which the growth in [1] is 23%; in assay [2], 23.4%; in assay [3], 12.7%; in [4], -74.1% (active); in [5], 23.8%; in assay [6], -25.6% (active). Moreover, the growth in assay [7] is -5.91% (active); in [8], -6.54% (active); in assay [9], 5.13% (active).
With `Cc1cc(N2CCSCC2)nc(NC2CCCC(Nc3ccnc4cc(Cl)ccc34)C2)n1` (stereo not drawn), the growth was 19.7% in assay [1]; -86.1% (active) in assay [2]; -75.7% (active) in [3]; -73.7% (active) in [4]; -39.9% (active) in assay [5]; -78.6% (active) in [6]. For the same compound, the growth in [7] is -93.1% (active); in [8] it was -79.3% (active); in assay [9], -88.5% (active).
In the case of `O=c1oc2c(C(F)(F)F)cccc2cc1-c1csc(Nc2ccc(OCCF)cc2)n1`, the growth in [1] is 2.54% (active); in assay [2], 66.2%; in assay [3], 9.58% (active); in assay [4], 22.5%; in assay [5], 23.3%; in [6], 4.4% (active). The values for the growth in assay [7], in [8] and in assay [9] were -28.6% (active), 55.2% and 4.98% (active), respectively.
Turning to `COc1ccc(C(=O)/C=C/c2cccnc2Nc2cc(OC)c(OC)c(OC)c2)cc1`, the growth in assay [1] is 31.9%; in assay [2], 80.5%; in assay [3], 49%; in [4], 12.9%; in assay [5] it was 14.9%; in assay [6], 27.4%. For the same compound, the growth in assay [7] is 4.67% (active); in assay [8], 35.8%; in assay [9] it was 42.7%.
As for `Clc1ccc2c(NCCCCNc3nc(N4CCCCC4)nc4ccccc34)ccnc2c1`, the growth was 27.6% in [1]; -81.8% (active) in [2]; -51.3% (active) in assay [3]; -62.8% (active) in assay [4]; 19.9% in [5]; -54.8% (active) in assay [6]. For the same compound, the results for the growth in assay [7], in assay [8] and in [9] were -86.7% (active), -83.5% (active) and -84.6% (active), respectively.
As for `CCc1nc(N)nc(N)c1C#CC(C)c1cc(-c2ccnc(C)c2)c2oc(C)nc2c1` (stereo not drawn), the growth in assay [1] was 8.31% (active); in [2] it was 36.7%; in assay [3], 25.6%; in assay [4], -5.33% (active); in assay [5], 1.29% (active); in assay [6] it was 5.73% (active). The growth in [7] was -27.3% (active); in [8], 30.9%; in assay [9] it was -9.02% (active).
As for `O=C1c2ccccc2OC=C(c2ccccc2)N1CCCCNc1ccc(S(=O)(=O)Nc2ncccn2)cc1`, the growth in assay [1] was 109%; in assay [2], 110%; in assay [3], 96.8%; in assay [4] it was 98.9%; in assay [5], 91%; in [6], 94%. Further, the results for the growth in assay [7], in assay [8] and in assay [9] were 102%, 91.6% and 99.6%, respectively.
As for `Cc1cc2nc(NC(=O)CN3CCN(CCN4C(=O)c5cccc6cccc(c56)C4=O)CC3)sc2cc1C`, the growth in [1] was 91.7%; in assay [2], 89.5%; in [3], 92.4%; in [4], 87.5%; in [5], 86.3%; in assay [6] it was 91.2%. In addition, the growth in [7] was 80.9%; in assay [8], 99.2%; in [9], 94.3%.
For `N#Cc1nnn(-c2ccc(S(N)(=O)=O)cc2)c1NCC(=O)c1ccccc1`, the growth in assay [1] is 106%; in assay [2] it was 96.4%; in assay [3], 95.1%; in [4] it was 113%; in assay [5], 93.6%; in [6], 100%. Also, the growth is 116% in [7], 88.4% in assay [8] and 97.5% in assay [9].
